Results taken from PubChem BioAssay (EPA / NIEHS).
Several values for one entry are separate records, joined by “and”; a condition that tells them apart may be missing. Identical values can stand only once. More than one record can exist for a structure, and the calls need not agree. Activity calls are given as the source filed them. Rule for the calls: active = hit-call score of the fitted dose curve at least 0.9, where 1 is the maximum; inactive = score below 0.9.

Assays:
[1] = read-out: serum amyloid A (SAA), SAA1 (gene 6288); test: BSK_CASM3C_SAA: BioMAP Diversity Plus: CASM3C Assay for serum amyloid A (SAA) Biomarker Activity (AID 2283049); settings: primary human coronary artery smooth muscle cells; actives raise or lower the signal
[2] = BSK_CASM3C_SRB: Viability Assessment in the BioMAP Diversity Plus: CASM3C Assay (AID 2283050); settings: primary human coronary artery smooth muscle cells;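 note: cells exposed to compound for 24 h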
[3] = read-out: Thrombomodulin, THBD (gene 7056); test: BSK_CASM3C_Thrombomodulin: BioMAP Diversity Plus: CASM3C Assay for Thrombomodulin Biomarker Activity (AID 2283051); settings: primary human coronary artery smooth muscle cells; actives raise or lower the signal;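 note: thrombomodulin protein level measured by ELISA 24 h after dosing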
[4] = read-out: Tissue Factor, F3 (gene 2152); test: BSK_CASM3C_TissueFactor: BioMAP Diversity Plus: CASM3C Assay for Tissue Factor Biomarker Activity (AID 2283052); settings: primary human coronary artery smooth muscle cells; actives raise or lower the signal;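 note: cell surface tissue factor protein level read by ELISA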
[5] = read-out: Interferon-gamma inducible Protein 10 (IP10), CXCL10 (gene 3627); test: BSK_hDFCGF_IP10: BioMAP Diversity Plus: hDFCGF Assay for Interferon-gamma inducible Protein 10 (IP10) Biomarker Activity (AID 2283053); settings: primary human foreskin fibroblasts; actives raise or lower the signal
Outline: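 Chemical-treated human skin fibroblasts (primary) were sampled at 24 h for IP-10 by ELISA. Both increases and decreases relative to DMSO were scored.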

[6] = read-out: Urokinase-type plasminogen activator receptor (uPAR), PLAUR (gene 5329); test: BSK_CASM3C_uPAR: BioMAP Diversity Plus: CASM3C Assay for Urokinase-type plasminogen activator receptor (uPAR) Biomarker Activity (AID 2283054); settings: primary human coronary artery smooth muscle cells; actives raise or lower the signal;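 note: cell-surface uPAR protein level quantified by ELISA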
[7] = read-out: Vascular cell adhesion molecule 1 (VCAM1), VCAM1 (gene 7412); test: BSK_CASM3C_VCAM1: BioMAP Diversity Plus: CASM3C Assay for Vascular cell adhesion molecule 1 (VCAM1) Biomarker Activity (AID 2283055); settings: primary human coronary artery smooth muscle cells; actives raise or lower the signal;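 note: VCAM-1 protein level quantified by ELISA on the cells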
[8] = read-out: Collagen III, COL3A1 (gene 1281); test: BSK_hDFCGF_CollagenIII: BioMAP Diversity Plus: hDFCGF Assay for Collagen III Biomarker Activity (AID 2283056); settings: primary human foreskin fibroblasts; actives raise or lower the signal
Outline: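 ELISA readout of Collagen III in human dermal (foreskin) fibroblasts, taken 24 h post-treatment. Gain or loss relative to DMSO vehicle fitted in both directions.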

[9] = read-out: Epidermal growth factor receptor (EGFR), EGFR (gene 1956); test: BSK_hDFCGF_EGFR: BioMAP Diversity Plus: hDFCGF Assay for Epidermal growth factor receptor (EGFR) Biomarker Activity (AID 2283057); settings: primary human foreskin fibroblasts; actives raise or lower the signal
Outline: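 Cell-based multiplexed assay in primary human foreskin fibroblasts. EGFR is read by ELISA 24 h after treatment and compared with DMSO controls.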

[10] = read-out: Interleukin-8 (IL8), CXCL8 (gene 3576); test: BSK_hDFCGF_IL8: BioMAP Diversity Plus: hDFCGF Assay for Interleukin-8 (IL8) Biomarker Activity (AID 2283058); settings: primary human foreskin fibroblasts; actives raise or lower the signal
Outline: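 IL-8 levels read by ELISA at 24 hours after dosing human skin fibroblast cultures. Parallel SRB staining assessed overt cytotoxicity, and gain or loss of signal was fitted against DMSO control.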

[11] = BSK_hDFCGF_Proliferation: Cell Proliferation Assessment in the BioMAP Diversity Plus: hDFCGF Assay (AID 2283059); settings: primary human foreskin fibroblasts;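 note: curves fitted for both rise and fall of signal versus DMSO baseline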
Outline: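 Total protein read at 560 nm after 0.1% SRB staining of TCA-fixed human skin fibroblasts, […]. Activity is fitted in both directions relative to DMSO as baseline.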

[12] = read-out: Macrophage colony-stimulating factor (MCSF), CSF1 (gene 1435); test: BSK_hDFCGF_MCSF: BioMAP Diversity Plus: hDFCGF Assay for Macrophage colony-stimulating factor (MCSF) Biomarker Activity (AID 2283060); settings: primary human foreskin fibroblasts; actives raise or lower the signal
Outline: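 M-CSF levels read by ELISA at 24 h post-dosing in human skin fibroblasts. Parallel cultures stained with SRB assessed cytotoxicity at the same time point; response fitted in both directions against the DMSO baseline.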

[13] = BSK_hDFCGF_SRB: Viability Assessment in the BioMAP Diversity Plus: hDFCGF Assay (AID 2283061); settings: primary human foreskin fibroblasts;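 note: cells exposed to compound for 24 h before the read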
Outline: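 Viability was read as total protein: after 10% TCA fixation, wells were stained with 0.1% sulforhodamine B and read at 560 nm. Primary human foreskin fibroblasts were dosed for 24 h, with bidirectional fitting versus DMSO.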

[14] = read-out: TIMP metallopeptidase inhibitor 1 (TIMP1), TIMP1 (gene 7076); test: BSK_hDFCGF_TIMP1: BioMAP Diversity Plus: hDFCGF Assay for TIMP metallopeptidase inhibitor 1 (TIMP1) Biomarker Activity (AID 2283062); settings: primary human foreskin fibroblasts; actives raise or lower the signal
Outline: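 TIMP-1 measured by ELISA 24 h after chemical dosing of primary human skin fibroblasts, with gain or loss fitted relative to DMSO. Parallel SRB staining (560 nm) monitored overt cytotoxicity.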

[15] = read-out: Monokine induced gamma interferon (MIG), CXCL9 (gene 4283); test: BSK_hDFCGF_MIG: BioMAP Diversity Plus: hDFCGF Assay for Monokine induced gamma interferon (MIG) Biomarker Activity (AID 2283063); settings: primary human foreskin fibroblasts; actives raise or lower the signal
Outline: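 Human primary foreskin fibroblasts in the hDFCGF system, exposed to test chemical for 24 h; MIG measured by ELISA. Bidirectional curve fitting against DMSO negative control as activity baseline.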

[16] = read-out: Matrix Metallopeptidase 1 (MMP1), MMP1 (gene 4312); test: BSK_hDFCGF_MMP1: BioMAP Diversity Plus: hDFCGF Assay for Matrix Metallopeptidase 1 (MMP1) Biomarker Activity (AID 2283064); settings: primary human foreskin fibroblasts; actives raise or lower the signal
Outline: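 MMP1 levels quantified by ELISA 24 h after dosing human dermal fibroblast cultures, with parallel SRB total-protein staining for overt cytotoxicity. Data fitted in both directions against DMSO baseline.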

[17] = read-out: Vascular cell adhesion molecule 1 (VCAM1), VCAM1 (gene 7412); test: BSK_hDFCGF_VCAM1: BioMAP Diversity Plus: hDFCGF Assay for Vascular cell adhesion molecule 1 (VCAM1) Biomarker Activity (AID 2283065); settings: primary human foreskin fibroblasts; actives raise or lower the signal;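 for AC50: VCAM-1 protein level quantified by ELISA after 24 h chemical exposure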
Outline: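 ELISA readout of VCAM-1 on human dermal fibroblast primary cultures, 24 h after chemical exposure. Gain or loss of signal fitted in both directions against DMSO baseline.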

[18] = read-out: Plasminogen activator inhibitor-1 (PAI1), SERPINE1 (gene 5054); test: BSK_hDFCGF_PAI1: BioMAP Diversity Plus: hDFCGF Assay for Plasminogen activator inhibitor-1 (PAI1) Biomarker Activity (AID 2283066); settings: primary human foreskin fibroblasts; actives raise or lower the signal
Outline: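 Human skin fibroblast cultures receive chemical for 24 h before PAI-1 is measured by ELISA; signal changes are fitted bidirectionally against DMSO-treated wells.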

[19] = read-out: Intercellular Adhesion Molecule 1 (ICAM1), ICAM1 (gene 3383); test: BSK_KF3CT_ICAM1: BioMAP Diversity Plus: KF3CT Assay for Intercellular Adhesion Molecule 1 (ICAM1) Biomarker Activity (AID 2283067); settings: primary human keratinocytes with fibroblasts; actives raise or lower the signal
Outline: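 Cell-surface ICAM-1 was measured by ELISA 24 h after dosing primary human skin keratinocytes co-cultured with fibroblasts. Parallel SRB staining tracked overt cytotoxicity. Gain or loss of signal was fitted relative to DMSO.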

[20] = read-out: Interferon-gamma inducible Protein 10 (IP10), CXCL10 (gene 3627); test: BSK_KF3CT_IP10: BioMAP Diversity Plus: KF3CT Assay for Interferon-gamma inducible Protein 10 (IP10) Biomarker Activity (AID 2283068); settings: primary human keratinocytes with fibroblasts; actives raise or lower the signal
Outline: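 Human keratinocyte plus foreskin fibroblast primary co-culture exposed to test chemical for 24 h; IP-10 measured by ELISA. Concentration-response fitted bidirectionally against DMSO control as baseline.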

Measured: AC50

CC(C1CC1)C(O)(Cn1cncn1)c1ccc(Cl)cc1 (centres undefined)
active: [11] 29.9 µM
inactive: all other assays above

Nc1c(Cl)cc([N+](=O)[O-])cc1Cl
active: [5] 3.97 µM | [11] 27.6 µM | [16] 4.71 µM
inactive: all other assays above

CCCCN(CC)c1c([N+](=O)[O-])cc(C(F)(F)F)cc1[N+](=O)[O-]
active: [5] 25.5 µM | [11] 27.9 µM | [12] 29.8 µM | [13] 30.1 µM | [16] 4.66 µM | [18] 31.1 µM | [20] 27.9 µM
inactive: all other assays above

CNC(=O)Oc1cccc2c1OC(C)(C)O2
active: [9] 12.2 µM
inactive: all other assays above

CN1COCN(Cc2cnc(Cl)s2)C1=N[N+](=O)[O-]
inactive: all assays above

CC1=NNC(=O)N(/N=C/c2cccnc2)C1
inactive: all assays above

Cc1ccn2nc(S(=O)(=O)Nc3c(F)cccc3F)nc2n1
inactive: all assays above

N#CSCSC#N
inactive: [4] | [14]
active: [1] 30.2 µM | [2] 14.6 µM | [3] 31.3 µM | [5] 1.09 µM | [6] 30.6 µM | [7] 19.3 µM | [8] 2.52 µM | [9] 1.68 µM | [10] 3.03 µM | [11] 0.225 µM | [12] 1.93 µM | [13] 0.66 µM | [15] 1.78 µM | [16] 3.17 µM | [17] 1.71 µM | [18] 2.32 µM | [19] 5.57 µM | [20] 8.38 µM

CCCCOC(=O)c1ccccc1C(=O)O
inactive: all assays above

CN(C)[C@@H]1C(=O)C(C(N)=O)=C(O)[C@@]2(O)C(=O)C3=C(O)c4c(O)cccc4[C@@](C)(O)[C@H]3[C@H](O)[C@@H]12
active: [5] 29.9 µM | [11] 19.6 µM and 13.9 µM | [12] 23.3 µM | [15] 31.6 µM | [17] 28.6 µM
inactive: [1] | [2] | [3] | [4] | [5] | [6] | [7] | [8] | [9] | [10] | [11] | [12] | [13] | [14] | [15] | [16] | [17] | [18] | [19] | [20]

C=C(C)[C@H]1Cc2c(ccc3c2O[C@@H]2COc4cc(OC)c(OC)cc4[C@@H]2C3=O)O1
active: [3] 0.164 µM | [9] 0.771 µM | [11] 0.486 µM | [17] 7.69 µM | [20] 31.8 µM
inactive: all other assays above

S=C1NCCN1
inactive: all assays above

CC(C)N(C(=O)SCC(Cl)=C(Cl)Cl)C(C)C
active: [2] 32.4 µM | [3] 20 µM | [5] 34 µM | [8] 30.5 µM | [9] 28.4 µM | [10] 33.6 µM | [11] 36.6 µM | [12] 32 µM | [13] 33.8 µM | [14] 34.4 µM | [15] 33.8 µM | [16] 31.4 µM | [17] 34.8 µM | [18] 34.4 µM | [19] 29.8 µM | [20] 36.3 µM
inactive: [1] | [4] | [6] | [7]

CON=C(C(=O)OC)c1ccccc1CON=C(C)c1cccc(C(F)(F)F)c1
active: [7] 8.45 µM | [8] 1.47 µM | [9] 2.78 µM | [11] 2.77 µM | [13] 4.21 µM | [14] 5.26 µM | [16] 2.74 µM | [18] 4 µM | [20] 18 µM
inactive: all other assays above

CCCCOC(=O)[C@@H](C)Oc1ccc(Oc2ccc(C#N)cc2F)cc1
inactive: all assays above

CC(C)[C@H](C(=O)O[C@H](C#N)c1cccc(Oc2ccccc2)c1)c1ccc(Cl)cc1
active: [3] 4.81 µM | [11] 3.36 µM | [16] 3.97 µM
not listed: [20]
inactive: all other assays above

CCc1cnc(C2=NC(C)(C(C)C)C(=O)N2)c(C(=O)O)c1 (centres undefined)
inactive: all assays above

CCOP(=S)(OCC)Oc1ccc([N+](=O)[O-])cc1
active: [3] 15.4 µM | [5] 20 µM | [11] 14.2 µM | [12] 9.79 µM | [17] 20 µM | [18] 20 µM | [20] 32.7 µM
inactive: all other assays above

CCCCSP(=O)(SCCCC)SCCCC
active: [2] 31.7 µM | [3] 20 µM | [5] 20 µM | [8] 20 µM | [11] 30.6 µM | [12] 14.6 µM
inactive: all other assays above

CNc1cnn(-c2cccc(C(F)(F)F)c2)c(=O)c1Cl
inactive: all assays above

CN(C)NC(=O)CCC(=O)O
inactive: all assays above

C#CC(C)(C)NC(=O)c1cc(Cl)cc(Cl)c1
active: [5] 4.25 µM | [8] 2.72 µM
inactive: all other assays above
